Assay outcomes deposited in PubChem by National Center for Advancing Translational Sciences (NCATS).
Rows were chosen to be rich in hits. Some 3.2% of all compounds tested hit in one or more screens of this group.
Tau fluor counter – counter-screen for tau fibril formation inhibitors | tau K18 P301L Alexa594 fluorescence, heparin fibrillization | Potency, µM (highest dose often 57.7 µM), for inactives: at the highest dose activity change, negative = decrease | 0.93% of 280,000 active | AID 1463; also: potency is read from the fitted curve at half-maximal effect; % is scaled to controls: 0 for no effect and ±100 for the full control effect; nearly all actives have a fitted effect of over 55% in size
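Human K18 P301L tau (15 uM unlabeled plus 0.24 uM Alexa 594-labeled, final) in 100 mM sodium acetate pH 7 was mixed with compound and 20 uM heparin and incubated 6 hr at 37 C.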
Lamin A splicing – LMNA splicing modulation; HeLa LMNA splicing GFP/RFP minigene ratio, 48 h; Potency, µM (doses to about 46.1 µM), without a hit: at the top dose ratio change, negative = inhibition, hits mostly inhibitors; 0.01% of 200,000 active; active = well fitted inhibition curve with a large enough effect in the signal ratio, with a control signal flat, not every such curve was filed as active; inconclusive = small, poorly fitted or top-dose-only effect, or effect the other way, or a change in a side signal; the % refers to the signal ratio; also: potency is read from the fitted curve at half-maximal effect; % is scaled to controls: 0 for no effect and ±100 for the full control effect
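S3 HeLa cells stably expressing lamin A-EGFP splicing minigene plus DsRed2, 600 cells/well, 48 h compound exposure at 37C. Laser-scanning cytometry; analysed as GFP (500-530 nm)/RFP (575-640 nm) total intensity ratio; 0.5% DMSO vehicle.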
Tau fibril ThT – inhibitors of human tau fibril formation, thioflavin T binding; P10636; recombinant tau K18 P301L (four-repeat tau fragment), heparin-induced fibrillization, ThT fluorescence; Potency, µM (titrated, usually from 57.4 µM), for the others: top-dose activity, negative = inhibition, usual class: inhibitors; 2.1% of 270,000 active; also: potency is read from the fitted curve at half-maximal effect; % is scaled to controls: 0 for no effect and ±100 for the full control effect; nearly all actives have a fitted effect of over 55% in size
Target sequence (P10636 561-689 P618L limits assumed): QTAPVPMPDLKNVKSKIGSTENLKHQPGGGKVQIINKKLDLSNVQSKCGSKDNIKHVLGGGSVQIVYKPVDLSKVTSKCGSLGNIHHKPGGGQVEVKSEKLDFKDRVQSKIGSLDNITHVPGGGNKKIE
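In this qHTS, human K18 P301L tau is incubated with compound and heparin for 6 hr at 37 C, and Thioflavin T fluorescence then reports fibril load.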
Tau FP inhib – blocks human tau fibril formation measured by polarization. P10636. K18 P301L tau heparin fibrillization, Alexa594 FP, 6 h. Potency, µM (highest dose often 57.7 µM), for inactives: top-dose activity, negative = inhibition, usual class: inhibitors. 0.39% of 280,000 active. AID 1468; also: potency is read from the fitted curve at half-maximal effect; % is scaled to controls: 0 for no effect and ±100 for the full control effect; nearly all actives have a fitted effect of over 55% in size
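Recombinant K18 P301L […], labeled with Alexa 594 at 0.24 uM over 15 uM unlabeled; heparin inducer 20 uM final; 37 C, 6 hr; FP endpoint.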
JMJD2E inh – JMJD2E (human) inhibition | B2RXH2 | JMJD2E catalytic domain, FDH-coupled NADH fluorescence (FDH is formaldehyde dehydrogenase) | Potency, µM (series often up to 57.1 µM), for the others: at the highest dose activity change, negative = inhibition, hits mostly inhibitors | 1.6% of 230,000 active; active = well fitted inhibition curve with a large enough effect, not every such curve was filed as active; inconclusive = small, poorly fitted or top-dose-only effect, or another doubt; inactive = no such curve, though single readings can be large or run the other way;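 also: potency is read from the fitted curve at half-maximal effect; 0% = wells with enzyme and -100% = buffer wells without enzyme; nearly all actives have a fitted effect of over 50% in size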
CBFb RUNX1 block – CBF-beta/RUNX1 interaction disruption; AlphaScreen CBFb-His/RUNX1-biotin binding, biochemical; Potency, µM (top dose mostly 59.8 µM), inactives show top-dose activity, negative = inhibition, actives largely listed as inhibitors; AID 1477; 230,000 tested, under 10 active; also: % of control where 0% means no effect
Target sequence (Q01196 whole entry, looked up): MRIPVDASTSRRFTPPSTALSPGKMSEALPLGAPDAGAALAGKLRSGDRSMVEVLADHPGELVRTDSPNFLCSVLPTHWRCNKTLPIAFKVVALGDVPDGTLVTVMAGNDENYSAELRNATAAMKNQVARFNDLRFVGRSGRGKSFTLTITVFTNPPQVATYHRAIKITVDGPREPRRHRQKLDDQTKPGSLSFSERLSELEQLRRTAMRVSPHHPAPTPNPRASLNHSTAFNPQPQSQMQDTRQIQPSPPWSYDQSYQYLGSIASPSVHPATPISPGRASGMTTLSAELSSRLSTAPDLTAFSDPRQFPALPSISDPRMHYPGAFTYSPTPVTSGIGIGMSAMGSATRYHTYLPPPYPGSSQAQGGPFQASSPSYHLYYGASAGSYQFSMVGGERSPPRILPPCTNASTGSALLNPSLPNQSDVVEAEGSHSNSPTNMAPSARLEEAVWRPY
Target sequence (Q13951 whole entry, looked up): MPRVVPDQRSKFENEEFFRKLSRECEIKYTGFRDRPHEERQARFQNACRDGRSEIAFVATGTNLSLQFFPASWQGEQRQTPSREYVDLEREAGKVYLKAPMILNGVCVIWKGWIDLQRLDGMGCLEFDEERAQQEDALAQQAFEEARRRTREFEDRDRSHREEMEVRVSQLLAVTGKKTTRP
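His-tagged CBF-beta and biotinylated RUNX1 (30 nM each) were premixed 20 min at room temperature, exposed to compound for 15 min, then given nickel-chelate and streptavidin AlphaScreen beads (50 ng each). After 90 min, AlphaScreen signal was read.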
* marks the source's active call; other numbers are inactive results; ? = inconclusive; . = not tested or not shown; ! = not confirmed by another sample; [ ] = dose if it differs, or a comment. Unless noted, calls follow the shape of the dose curve; as a rule, active = well fitted curve in the direction sought with a large enough effect; inconclusive = small, poorly fitted or top-dose-only effect, or another doubt; inactive = no such curve, though single readings can be large; an effect the other way counts as inactive or inconclusive.

SMILES	Tau fluor counter	Lamin A splicing	Tau fibril ThT	Tau FP inhib	JMJD2E inh	CBFb RUNX1 block
COc1ccc(CN(Cc2ccco2)c2cnc(S(C)(=O)=O)nc2C(=O)Nc2ccc(F)cc2)cc1	-23.8%	12.2%[46 µM]	0.0%	-12.3%	.	.
COc1ccccc1Nc1nc(-c2ccc3c(c2)NC(=O)CO3)cs1	11.2µM*[quencher]	-28.4%[46 µM]	14.1µM*	5.7%	-11.4%	-17.6%
c1ccc(N2CCN(c3nc(NCc4ccco4)c4ccccc4n3)CC2)cc1	25.1µM*[quencher]	?	?	3.3%	?	-6.8%
CCOC(=O)c1c(C)[nH]c(C2=NNC(=Nc3ccc(OCC)cc3)SC2)c1C	?	?	14.1µM*	?	-22.2%	?
CN(C)C1(CNC(=O)COc2ccc(C(C)(C)C)cc2)CCCCC1	-15.0%	17.5%[46 µM]	-14.1%	-0.2%	.	.
O=C1NN(c2ccc(Cl)cc2)C(=O)/C1=C\c1ccc(-c2cccc(C(=O)O)c2)o1	10µM*[quencher]	.	7.94µM*	?	-29.9%	-28.6%
Cc1cc(C)c2c(c1)/C(=N\N=c1\sc3ccccc3n1C)C(=O)N2	-7.4%	.	4.47µM*	6.3%	13.1%	0.7%
CC(C)Cn1cc(NC(=O)Nc2cccc(C(F)(F)F)c2)c2ccccc2c1=O	8.91µM*[quencher]	-16.7%[46 µM]	-10.4%	?	.	.
O=C(Nc1cc(F)cc(F)c1)c1ccc(NCCc2ccccc2)c([N+](=O)[O-])c1	-1.1%	-3.6%	6.7%	8.5%	0.7%	-21.2%
c1ccc(COC[C@@H]2CO2)cc1	.	.	.	.	.	-0.9%
O=S(=O)(Nc1cc(Sc2cccc3cccnc23)c(O)c2ccccc12)c1ccc(F)cc1	14.1µM*[quencher]	?	12.6µM*	28.2µM*	28.2µM*	.
O=C(N/N=C/c1ccc([N+](=O)[O-])o1)c1ccc(O)cc1	-29.7%	?	10µM*	4.0%	?	2.2%
CNc1sc(C(=O)c2cccs2)c(N)c1-c1nc2ccccc2s1	11.2µM*[quencher]	?	7.94µM*	31.6µM*	-1.3%	-4.3%
Cc1ccc(OCC(=O)N/N=C\c2ccc(-c3cccc(C(=O)O)c3)o2)c(C)c1	-22.6%	-10.8%	7.94µM*	5.4%	4.3%	0.6%
O=C(CSc1nnc(-c2ccco2)c(-c2ccco2)n1)Nc1ccccc1	?	14.9%	7.94µM*	?	15.8µM*	.
COc1ccc(O)c(-c2cc(-c3cccc(Br)c3)n[nH]2)c1	14.1µM*[quencher]	3.7%	?	2.3%	-5.3%	-7.1%
CCN(Cc1ccccc1)C(=O)Cn1c(=O)n(-c2cccc(C)c2)c(=O)c2c1c1cc(OC)ccc1n2C	-14.2%	.	-10.0%	-0.7%	.	.
CC(=O)C1=C(C)NC(SCC(=O)c2cc(Cl)ccc2Cl)=C(C#N)C1c1ccco1 (stereo unspecified)	?	?	28.2µM*	?	?	7.5%
CCc1nn(CC(=O)NCCC(C)C)c(=O)c2cc3occc3n12	6.2%	.	10.9%	7.4%	.	.
CC(C)C(C(=O)O)N1C(=O)/C(=C/c2cccn2C)SC1=S (stereo unspecified)	7.4%	-13.5%	?	1.0%	-7.2%	2.0%
Cn1c(=Nc2ccc(N3CCOCC3)cc2)ccc2ccccc21	-4.9%	15.3%	-15.4%	-4.7%	-0.2%	1.1%
COC(=O)CCCC1=CC2=C(c3ccccc3)C(=O)C(C)(OC(=O)C3CCCC3)C(=O)C2=CN1CC(C)C (stereo unspecified)	-7.1%[11.6 µM]	?	?	-6.5%[11.6 µM]	17.8µM*!	4.8%[13.1 µM]
Cc1csc(N/N=C/c2ccc(O)c([N+](=O)[O-])c2)n1	?	?	5.01µM*	-2.3%	-23.5%	?
Cc1ccc2scc(N3CCN(c4ccccc4)CC3)c(=O)c2c1	-29.7%	?	3.98µM*	-5.1%	.	.
Cc1cc(C)n(CCC(=O)N/N=C/c2ccccc2O)n1	-2.9%	-21.4%	-1.4%	-6.3%	-7.9%	14.4%
SMILES	Tau fluor counter	Lamin A splicing	Tau fibril ThT	Tau FP inhib	JMJD2E inh	CBFb RUNX1 block
O=C(N/N=C/c1cc(Br)ccc1O)c1ccncc1	-8.6%	.	-9.2%	?	28.2µM*	?
CC(=O)Oc1cc2cccc(OC(C)=O)c(=O)c2c(OC(C)=O)c1OC(C)=O	8.91µM*[quencher]	-3.6%[46 µM]	3.55µM*	15.8µM*	11.2µM*	.
COc1cc(/C=C2\CC/C(=C\c3cc(OC)c(O)c(OC)c3)C2=O)cc(OC)c1O	14.1µM*[quencher]	?	6.31µM*	?	?	?
COc1ccc(Nc2nc(N)c([N+](=O)[O-])c(N3CCOCC3)n2)cc1	?	.	?	10.2%	-2.2%	-4.9%
CC1=CC2=C(OC1N(C)C)c1cccc3cccc(c13)C2=O (stereo unspecified)	-28.9%	-9.9%	20µM*	?	20µM*	-22.6%
CC(=O)c1ccc(NC(=O)COC(=O)c2ccccc2Sc2ccccc2C#N)cc1	5.8%	-8.7%	6.7%	10.8%	?	2.4%
O=S(=O)(/C(=C/c1ccc(C(F)(F)F)cc1)c1nc2ccccc2[nH]1)c1ccccc1	-12.4%	?	28.2µM*	?	-4.7%	-2.4%
CN1[C@H](Cc2ccccc2)C=C[C@]1(C)C(=O)NCC1CC1	-15.0%	.	?	-1.1%	?	-3.5%
COCCN1C=C2C(=O)C(C)(OC(=O)C3CCCC3)C(=O)C(c3ccccc3)=C2C=C1CCCC(=O)OC (stereo unspecified)	-11.0%[11.6 µM]	?	-17.9%[11.5 µM]	1.7%[11.6 µM]	?	-1.8%[13.1 µM]
COc1ccccc1C(=O)NCCSc1c(C)[nH]c2ccccc12	15.8µM*[quencher]	.	?	2.5%	.	.
CN1C(=O)C[C@H](C(=O)O)[C@@H]1c1cccnc1	.	.	.	.	.	23.7%
COc1ccc(OC)c(C2c3c(-c4ccc(Br)cc4)n[nH]c3C(=O)N2c2ccc(Cl)cc2)c1 (stereo unspecified)	-18.4%	.	-2.2%	?	.	.
Cc1ccc(C(=O)Nc2ccccc2)cc1S(=O)(=O)Nc1ccc(Br)cc1	?	.	3.9%	15.8µM*	.	.
O=C(/C=C\c1ccccc1)c1ccccc1O	-1.1%[11.6 µM]	.	-8.6%[11.5 µM]	-1.8%[11.6 µM]	.	0.9%[13.1 µM]
OC[C@@H]1[C@@H](c2ccc(F)cc2)C(c2ccccc2)=NN1c1ccccc1	15.8µM*[quencher]	.	?	13.5%[81.3 µM]	.	?
COc1ccc(NC(=O)C23CCC(C)(C(=O)O2)C3(C)C)cc1 (stereo unspecified)	6.0%	-9.3%	7.7%	-1.3%	7.4%	-2.4%
Cn1c(N=Nc2ccc(N3CCOCC3)cc2)[n+](C)c2ccccc21	3.98µM*[quencher]	1.1%[46 µM]	1µM*	14.1µM*	-21.1%	4.4%
